Screens: PubChem, National Center for Advancing Translational Sciences (NCATS)
Sampled rows, rich in hits. Any-hit rate of the full collection: about 6%.
D1 antag: Antagonist of Human D 1 Dopamine Receptor: qHTS; actives 3.2% (n = 360,000); D(1A) dopamine receptor (Homo sapiens), P21728; activity change, negative = inhibition, % at 10 µM; AID 504652, 2011; HEK293 TREx D1 cells, calcium flux, dopamine EC80; hits give low values; in the data active = activity change below about -30%; note: % is set by controls: 0 for no effect and ±100 for the full control effect
Target sequence (P21728 whole entry, looked up): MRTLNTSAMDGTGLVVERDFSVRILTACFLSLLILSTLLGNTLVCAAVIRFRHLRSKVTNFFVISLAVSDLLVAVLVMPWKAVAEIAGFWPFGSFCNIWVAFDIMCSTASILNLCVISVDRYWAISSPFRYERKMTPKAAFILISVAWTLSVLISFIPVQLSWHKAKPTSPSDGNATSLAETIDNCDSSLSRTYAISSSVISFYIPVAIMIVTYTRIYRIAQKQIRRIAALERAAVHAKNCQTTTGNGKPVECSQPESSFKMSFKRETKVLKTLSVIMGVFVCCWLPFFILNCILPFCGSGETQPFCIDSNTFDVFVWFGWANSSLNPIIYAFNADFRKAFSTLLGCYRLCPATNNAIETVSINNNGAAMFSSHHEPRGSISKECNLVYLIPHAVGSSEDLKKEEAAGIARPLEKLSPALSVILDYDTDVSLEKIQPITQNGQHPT
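Compound effects on dopamine-evoked calcium signalling were measured in tetracycline-induced HEK293 Trex D1 cells. Dopamine at EC80 followed a 180 s compound pre-read, and fluorescence was tracked kinetically for 180 s more.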
D3 antag: qHTS of D3 Dopamine Receptor Antagonist: qHTS | D(3) dopamine receptor (Homo sapiens), P35462 | D3R cells, DiscoveRx beta-arrestin luminescence, antagonist mode; hits give low values | max response, negative = inhibition, % | actives 2.5% (n = 360,000); in the data active = max response below about -50%; inconclusive = no clear call, values can overlap the other calls; note: % is set by controls: 0 for no effect and ±100 for the full control effect
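Cells expressing the human receptor were seeded at 1500 cells/well, incubated overnight at 37 degrees C in 5% CO2, then exposed to library compounds with dopamine controls for 90 minutes at 37 degrees C before luminescent detection.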
D1 PAM: Potentiators of Human D1 Dopamine Receptor: qHTS | D(1A) dopamine receptor (Homo sapiens), P21728 | HEK293 TREx D1 cells, calcium flux, dopamine EC20 potentiation | potentiation, % at 10 µM | actives 0.036% (n = 360,000) | AID 504651, 2011; in the data active = potentiation above about 30%; note: 0% is about no effect
D1 ag: Allosteric Agonists of the Human D1 Dopamine Receptor: qHTS. D(1A) dopamine receptor (Homo sapiens), P21728. HEK293 T-REx D1 cells, calcium flux, agonist mode. activation, % at 2 µM. actives 1% (n = 360,000). AID 504660, 2011; in the data active = activation above about 30%; note: 0% is about no effect
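Tetracycline-induced HEK293 TREx D1 cells, force-coupled to calcium signalling, were dye-loaded with a no-wash calcium kit. Compound was pin-added after a 10 s baseline. Fluorescence was read kinetically at 1 cycle/s for 180 s, with calcium rises flagged as agonism.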
D3 ag: qHTS of D3 Dopamine Receptor Agonist: qHTS; D(3) dopamine receptor (Homo sapiens), P35462; D3R DiscoveRx beta-arrestin cells, luminescence, 90 min; max activation, %; actives 0.58% (n = 410,000); in the data active = max activation above about 30%; note: 0% is about no effect
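Cells at 1500/well, incubated overnight, then treated with pinned compounds (dopamine as control) for 90 min at 37 degrees C. DiscoveRx reagent added for 30 - 60 minutes at room temperature; luminescence read.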
The depositor's hits bear a star; ? = inconclusive; . = not tested or not shown; ! = a repeat was not active.

SMILES	D1 antag	D3 antag	D1 PAM	D1 ag	D3 ag
Cc1ccc(S(=O)(=O)N2CCCCC2)cc1	-2	0	1	1	-3
COc1cccc(NC(=O)CSc2nnc(Cc3cccs3)n2-c2ccc(C)cc2)c1	20	80	15	15	17
CCc1ccc(NC(=O)C2CCN(S(=O)(=O)c3c(C)noc3C)CC2)cc1	-13	-7	-4	0	6
CC(=O)c1ccc(NC(=O)Nc2ccc([N+](=O)[O-])cc2)cc1	-36*	-14	-3	21	6
COc1cc2c(=O)n(CCCN3CCOCC3)c(=S)[nH]c2c(OC)c1OC	5	-83*	-1	0	-4
CCCCN(C)C(=O)c1cn(C)c2ccc(S(=O)(=O)N(C)C)cc2c1=O	-14	5	-5	3	3
Cc1ccc(-c2c(C)n3c4c(=O)n(C)c(=O)n(C)c4nc3n2CCO)cc1	-11	.	-1	8	46*
Cc1c(C(=O)OC2CCCC2)[nH]c2c1C(=O)CC(c1ccc(C(C)(C)C)cc1)C2 (centres undefined)	-31*	.	2	3	6
O=C(CO)[C@@H](O)[C@H](O)[C@H](O)CO	.	.	.	.	6
CN(C)CCC(=O)NCC1OCCc2ccccc21 (centres undefined)	-34*	-1	-5	1	7
Cc1cc(C)c(-c2csc(NC(=O)/C=C/c3cccs3)n2)c(C)c1	-37*	-10	-2	2	-10
Cc1ccc(C)c(CN2C(=O)c3ccccc3S(=O)(=O)c3ccc(C(=O)N(C)C4CCCCC4)cc32)c1	11	.	1	5	-6
CCOc1ccc(-c2nc(Cn3c(=O)cc(-c4ccccc4)c4c(C)nn(C)c43)c(C)o2)cc1OC	1	.	-6	0	-13
O=c1c2cnn(-c3ccc(Cl)cc3)c2ncn1Cc1ccc(Cl)cc1Cl	-15	.	2	0	5
Cc1ccc(-c2noc(CN(C(=O)c3ccc(C(C)(C)C)cc3)C(C)C)n2)cc1	-7	.	0	7	-1
COc1ccc(-c2onc(C)c2C)cc1S(=O)(=O)NCc1ccc(C)o1	-16	.	-4	1	-5
O=C1C=CC(=O)c2c(O)c(N3CCN(CCOCCO)CC3)c(Br)c(O)c21	.	-95*	.	.	-18
COc1ccc(NC(=O)C2CCN(C3=NS(=O)(=O)C(c4ccc(C)c(C)c4)=C3C)CC2)c(OC)c1	-12	.	-8	5	-7
CCCCN(c1ccccc1)S(=O)(=O)c1cc2c3c(c1)C(C)C(=O)N3CCC2 (centres undefined)	.	.	0	-4	-18
C/C(=N\NC(=O)c1cccc(N/N=C(\C)c2ccccc2)c1)c1ccccc1	-12	20	-14	-1	0
CCOC(=O)C1=C(O)/C(=C/c2cn(CC(=O)N3CCCC3)c3ccccc23)SC1=Nc1ccccc1	-9	12	-4	32*	2
COc1cc(C(C)=O)ccc1OCC(O)CNCC1(N2CCCCC2)CCCCC1 (centres undefined)	6	-25	-10	2	0
CC1CCN(C(C)C(=O)Nc2ccccc2-c2ccccc2)CC1 (centres undefined)	53	-56*	5	2	-6
Cc1nn(-c2cc(N3CCCCC3)ccc2[N+](=O)[O-])c(=O)c2ccccc12	-13	?	-9	5	-19
Cc1ccc(-n2c(-c3nn(C)c(C)c3Cl)n[nH]c2=S)cc1	-2	-57*	2	3	-3
SMILES	D1 antag	D3 antag	D1 PAM	D1 ag	D3 ag
Cc1c(C(=O)N2CCCC2)oc2c1-c1nn(CC(=O)NCCCN3CCCCC3)cc1CC2	-31*	4	4	3	-6
Cc1cccc(/C=C2\Sc3ccc(C(=O)N4CCCCC4)cc3N(C)C2=O)c1	-38*	-10	0	3	-2
COc1ccccc1NC(=O)CSc1nnc(-c2ccccn2)o1	-8	12	.	5	32*
CCc1ccc(S(=O)(=O)NCc2nc3cccnc3n2Cc2ccccc2Cl)cc1	15	.	-6	2	3
Cc1ccc(-c2nc(N3CCCC(C)C3)c3ccccc3n2)cc1 (centres undefined)	8	.	0	1	-3
CC(C)(C)c1nn(-c2ccccc2)c2[nH]c(=O)c(CNc3ccc4c(c3)OCCO4)cc12	1	-75*	-6	1	-46
OC(CN1CCC(Cc2ccccc2)CC1)c1ccccc1 (centres undefined)	-7	-88*	-7	17	-13
CN(C)S(=O)(=O)N(CC(=O)NCCSCc1ccccc1)c1ccccc1	-61*!	4	-2	1	-2
COc1ccc(CN2C(=O)C(O)(CC(=O)c3ccc4c(c3)OCO4)c3ccccc32)cc1OC (centres undefined)	-1	3	-1	3	36*
CCOC(=O)Cn1c(=O)n(-c2ccccc2OC)c2nc(-c3ccc(C(C)C)cc3)nc(C(N)=O)c21	-9	.	0	9	6
N#Cc1c(NC(=O)c2ccc(-c3ccccc3[N+](=O)[O-])o2)sc2c1CCCC2	-13	-117*	1	0	-14
CCOC(=O)N1CCN(C(=O)CN(c2cccc(Cl)c2)S(=O)(=O)c2ccccc2)CC1	0	.	2	-1	1
CCN1CCN(c2nc(Nc3ccccc3F)nc(N)c2[N+](=O)[O-])CC1	2	-63*	-3	2	-17
Cc1ccc(CN2C(=O)C(CC(C)C)Nc3ncnc(N4CCN(c5ccccc5)CC4)c32)cc1 (centres undefined)	.	-55*!	.	.	-13
CC(=O)Nc1cccc(C(=O)OCc2ccc(C(=O)Oc3ccc(Cl)cc3)cc2)c1	-32*	16	-7	9	6
CCCCN(CC)CCNC(=O)c1c(C)oc2ncnc(N3CCOCC3)c12	4	.	-6	2	-5
Cc1ccccc1OCCC(=O)Nc1ccc(S(=O)(=O)N2CCCC2)cc1	.	-87*	.	.	-19
NC(=O)c1ccc(CN2CCc3ccccc3C2)cc1	-8	-82*	-11	4	-22
CCCCN(C=O)c1c(CC)nc2c(OCCn3cccc3)cccn12	.	-82*	.	.	-13
Cc1ccc(/C=N/Nc2ncc(Cl)cc2Cl)s1	-29	28	-14	6	31*
Cc1ccccc1C(OCCN(C(C)C)C(C)C)c1ccccc1 (centres undefined)	11	-5	-3	7	-10
CCOc1ccc(NC(=O)CN2C(=O)C3(SCC(=O)N3c3ccc(F)cc3)c3ccccc32)cc1 (centres undefined)	-5	.	-2	2	1
COC(=O)c1ccc(NS(=O)(=O)c2cc(-c3cc(C)no3)ccc2OC)cc1	-9	-52*	-6	3	1
COc1ccc(-c2oc(NC(=O)c3ccc(C)cc3)c(C#N)c2-c2ccc(OC)cc2)cc1	13	21	-6	2	-4
O=C(CSc1nc2ccccc2c(=O)n1CC1CCCO1)NCC1CCCO1 (centres undefined)	5	-15	-1	1	5
